Results taken from PubChem BioAssay (NCATS).
Values without a mark were called inactive. Results filed as inconclusive are left out. The source made the active and inactive calls. Unless noted, calls follow the shape of the dose curve; as a rule, active = well fitted curve in the direction sought with a large enough effect; inconclusive = small, poorly fitted or top-dose-only effect, or another doubt; inactive = no such curve, though single readings can be large; an effect the other way counts as inactive or inconclusive.

Experiments:
[1] = target: Lysosomal acid glucosylceramidase (Homo sapiens) (UniProt P04062); experiment: Glucocerebrosidase-p2 (AID 348; in the data active = potency below about 10 µM; also: potency is read from the fitted curve at half-maximal effect); settings: purified GBA, blue fluorogenic substrate, 40 min
Procedure, shortened: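 Normal human glucocerebrosidase (0.2 nM) with blue fluorogenic substrate (80 uM final) in citrate/phosphate pH 5.9 with 10mM sodium taurocholate, 0.01% tween-20; 40 min RT, NaOH/glycine stop; fluorescence Ex 365/Em 440; AC50 from a titration from 0.6 nM upwards.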

[2] = AP1 Signaling Pathway (AID 357; active = well fitted curve in either direction with a large enough effect, not every such curve was filed as active; also: % is scaled to controls: 0 for no effect and ±100 for the full control effect); settings: ME-180 AP-1-bla reporter, EGF-induced, beta-lactamase ratio, 5 h; at 7.69 µM (top of the series) unless noted
Procedure, shortened: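 ME-180 cells with beta-lactamase reporter under AP-1 response element, stimulated with EC50 EGF; compounds tested in titration series, 5 h at 37 °C. CCF4 substrate added 2.5 h at room temperature; 460/530 nm emission ratio gave %activity and AC50.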

[3] = target: Cytochrome P450 1A2 (Homo sapiens) (UniProt P05177); experiment: p450-cyp1a2 (AID 410; calls by dose curve; also: potency is read from the fitted curve at half-maximal effect); settings: recombinant CYP1A2, luciferin-ME demethylation, luminescence; series mostly up to 57 µM
Procedure, shortened: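 O-Demethylation of luciferin 6' methyl ether by human CYP1A2 is monitored as luciferase luminescence. Substrate sits at Km (100uM); enzyme is 20nM. Values are scaled to 57 uM furafylline as maximal inhibition.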

[4] = NFAT Signaling Pathway (AID 444; active = well fitted curve in either direction with a large enough effect, not every such curve was filed as active;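 also: carbachol stimulus at about its EC50 of 1 µM final; % is scaled to controls: 0 for no effect and ±100 for the full control effect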); settings: Jurkat NFAT-bla M1, carbachol, beta-lactamase ratio, 5 h; at 7.69 µM (top of the series) unless noted
Procedure, shortened: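 Jurkat cells carrying an NFAT-driven β-lactamase reporter and co-transfected muscarinic M1 receptor were treated with compound plus carbachol (1 uM final, an EC50 level) for 5 h at 37 °C. CCF4 loading followed for 1 h at RT; 460/530 nm ratio gave %activity.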

[5] = target: Glucocorticoid receptor (Homo sapiens) (UniProt P04150); experiment: GR-GFP Redistribution (AID 450;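 active = compounds whose dose series gives a full or clear partial fitted curve of increased nuclear translocation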; also: potency is read from the fitted curve at half-maximal effect); settings: U2OS GR-GFP nuclear translocation, laser cytometry, 2 h
[6] = target: Glucocorticoid receptor (Homo sapiens) (UniProt P04150); experiment: GR-EFC Redistribution (AID 451; calls by dose curve; also: potency is read from the fitted curve at half-maximal effect); settings: CHO-K1 GR-EFC translocation, beta-gal luminescence, 2 h
Procedure, shortened: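 CHO-K1 cells stably expressing nuclear-localized β-gal enzyme acceptor and GR fused C-terminally to the enzyme donor fragment; ligand-driven nuclear translocation restores β-gal by complementation. Compounds titrated up to 46 uM final, 2 h at 37 °C; luminescence read.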

[7] = target: Mitogen-activated protein kinase 10 (Mus musculus) (UniProt Q61831); experiment: JNK3 AlphaScreen Assay (AID 530; active = well fitted curve in either direction with a large enough effect, not every such curve was filed as active;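 also: kinase came from lysate of stimulated human HepG2 cells; signal reports phosphorylation of biotinylated GST-cJun 1-79 at Ser73 with 10 µM ATP; % is scaled to controls: 0 for no effect and ±100 for the full control effect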); settings: JNK3 lysate, c-Jun phosphorylation; series mostly up to 57.1 µM
Procedure, shortened: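 Phosphorylation of biotinylated GST-cJun(1-79) at Ser73 is measured by AlphaScreen proximity luminescence. Enzyme is JNK3 in HepG2 lysates activated with interleukin-1beta and tumor necrosis factor alpha; ATP is 10 uM final.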

[8] = target: Cytochrome P450 3A4 (Homo sapiens) (UniProt P08684); experiment: qHTS Assay for Inhibitors and Substrates of Cytochrome P450 3A4 (AID 884); settings: recombinant CYP3A4, Luciferin-PPXE luminescence; series mostly up to 57.1 µM; also: potency is read from the fitted curve at half-maximal effect; nearly all actives have a fitted effect of over 50% in size
Procedure, shortened: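 Luminescent readout of luciferin produced by CYP3A4 (20 nM) dealkylation of Luciferin-PPXE, 25 uM (its KM). NADPH-driven reaction ran 60 min at RT after 10 min compound preincubation; data scaled to 57 uM ketoconazole as 100% inhibition.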

[9] = target: Cytochrome P450 3A4 (Homo sapiens) (UniProt P08684); experiment: qHTS Assay for Activators of Cytochrome P450 3A4 (AID 885); settings: recombinant CYP3A4, Luciferin-PPXE luminescence, 60 min; series mostly up to 57.1 µM; also: nearly all actives have a fitted effect of over 65% in size
Procedure, shortened: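 Luminescent readout of luciferin formed from 25 uM Luciferin-PPXE (KM level) by 20 nM CYP3A4 in 200 mM KPO4, with 60 min NADPH-driven reaction at room temperature after 10 min compound exposure. Ketoconazole (57 uM) defined 100% inhibition.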

[10] = target: Dual specificity protein kinase CLK4 (Homo sapiens) (UniProt Q9HAZ1); experiment: qHTS Assay for Inhibitors of CDC-like Kinase 4 (ADP-Glo Assay) (AID 1771); settings: recombinant CLK4, ADP-Glo luminescence; series mostly up to 80 µM; also: nearly all actives have a fitted effect of over 70% in size; also: potency is read from the fitted curve at half-maximal effect
Procedure, shortened: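 Compounds are pin-transferred onto substrate mix (100 uM RS peptide, 1 uM ATP), then 25 nM Clk4 is added. After 1 hr at room temperature, ADP-Glo reagent runs 45 min, detection reagent 30 min, then luminescence is read.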

[11] = target: Dual specificity protein kinase CLK4 (Homo sapiens) (UniProt Q9HAZ1); experiment: qHTS Assay for Inhibitors of CDC-like Kinase 4 (ADP-FP Assay) (AID 1795); settings: Transcreener ADP fluorescence polarization; series mostly up to 50 µM; also: nearly all actives have a fitted effect of over 60% in size; also: potency is read from the fitted curve at half-maximal effect
Procedure, shortened: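 FP readout: Orange Transcreener ADP2 tracer (4 nM) plus ADP antibody, read after 30 min at room temperature. Kinase step: 6.25 nM Clk4, 100 uM RS peptide, 1 uM ATP, pH 7.5, 1 h.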

[12] = target: Ubiquitin carboxyl-terminal hydrolase 1 (Homo sapiens) (UniProt O94782); experiment: Inhibitors of USP1/UAF1: Pilot qHTS (AID 504865); settings: purified USP1/UAF1, Ub-rhodamine cleavage fluorescence; series mostly up to 54.9 µM;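 also: rhodamine fluorescence freed from ubiquitin-rhodamine substrate followed over time; top concentration of the series differs between compounds; % is scaled to controls: 0 for no effect and ±100 for the full control effect; nearly all actives have a fitted effect of over 35% in size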
Procedure, shortened: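 1nM USP1/UAF1 + cpd, 15 min RT; start w/ Ub-Rho 150nM final; kinetic FL 480/540 nm, 6 reads q60 s. Buffer 50mM HEPES pH 7.8, 0.5mM EDTA, 1mM TCEP, 0.01% Tween-20, 0.1 mg/ml BSA.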

[13] = Primary qHTS for small molecule stabilizers of the endoplasmic reticulum resident proteome: Secreted ER Calcium Modulated Protein (SERCaMP) assay (AID 1508630); settings: SH-SY5Y GLuc-SERCaMP (Gaussia luciferase released on ER calcium loss) secretion, thapsigargin, luminescence; series mostly up to 38.4 µM; also: % is scaled to controls: 0 for no effect and ±100 for the full control effect
Procedure, shortened: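 The SH-SY5Y reporter protocol was run at 3 concentrations up to 38.3 uM (primary) or 11 concentrations (follow-up): 16 h compound, 100 nM thapsigargin for 4 h, then extracellular luciferase luminescence.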

[14] = target: 3',5'-cyclic-AMP phosphodiesterase 4B (Homo sapiens) (UniProt Q07343); experiment: qHTS Assay for Inhibitors of PDE-IV (AID 607; active = well fitted activation curve with a large enough effect in the main read-out, with a control signal flat, not every such curve was filed as active; also: % of control where 0% means no effect); settings: HEK293 ACTOne CNG channel cells, membrane potential fluorescence; series mostly up to 22.9 µM
Procedure, shortened: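 Cell-based read-out of cAMP via a modified cyclic nucleotide-gated channel and membrane potential dye (535/590 nm) in HEK293 cells expressing PDE4 endogenously. Compounds tested up to 22.9 uM final; 100 uM RO 20-1724 reference.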

[15] = qHTS Assay for Identification of Small Molecule Agonists for Hypoxia Response Element Signaling Pathway (AID 914; active = well fitted activation curve with a large enough effect in the signal ratio, with a control signal flat, not every such curve was filed as active; the % refers to the signal ratio; also: potency is read from the fitted curve at half-maximal effect; as to activation: % of control where 0% means no effect); settings: ME-180 HRE-bla reporter, beta-lactamase ratio, CoCl2, 17 h; activation: active compounds read high
Procedure, shortened: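 A beta-lactamase reporter under hypoxia response element control in ME-180 cells served as the system. Compound titrations plus EC50 CoCl2 ran 17 h at 37 degrees Celsius; AC50 values were fitted from %Activity.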

[16] = target: Cytochrome P450 2C19 (Homo sapiens) (UniProt P33261); experiment: qHTS Assay for Inhibitors and Substrates of Cytochrome P450 2C19 (AID 899); settings: recombinant CYP2C19, luciferin-H EGE luminescence; series mostly up to 57.1 µM; also: potency is read from the fitted curve at half-maximal effect; nearly all actives have a fitted effect of over 60% in size
Procedure, shortened: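 In 50mM KPO4, the reaction held 5nM enzyme and KM-level (10uM) Luciferin-H EGE; it ran 60 min at 37C after NADPH regeneration and a 10 min compound preincubation. Luminescence values were scaled to 57uM ketoconazole as complete inhibition.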

[17] = Stat Signaling Pathway (AID 446; active = well fitted curve in either direction with a large enough effect, not every such curve was filed as active); settings: ME-180 (cervical carcinoma) SIE beta-lactamase reporter, IL-6 stimulated, 5 h; at 7.69 µM (top of the series) unless noted
Procedure, shortened: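 FRET read-out (405 nm excitation, 460/530 nm emission) of a beta-lactamase reporter under a STAT-inducible element in ME-180 cervical carcinoma cells. Cells with compound receive 40 pM IL-6 for 5 h. Values are normalised to AC90 stimulation and AC90 JAK-inhibitor controls.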

[18] = target: Cytochrome P450 2C9 (Homo sapiens) (UniProt P11712); experiment: qHTS Assay for Inhibitors and Substrates of Cytochrome P450 2C9 (AID 883); settings: recombinant CYP2C9, luciferin-H luminescence, 60 min; series mostly up to 57.1 µM; also: % is scaled to controls: 0 for no effect and ±100 for the full control effect; nearly all actives have a fitted effect of over 60% in size
Procedure, shortened: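 CYP2C9 deoxyluciferin hydroxylation, 37C, 60 min with NADPH regeneration; 10nM enzyme, 100uM Luciferin-H (KM). Glo detection reagent stopped reaction; luminescence normalized to sulphaphenazole (57uM) full inhibition.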

Cytochrome P450 3A4 (Homo sapiens), sequence (P08684 whole entry, looked up): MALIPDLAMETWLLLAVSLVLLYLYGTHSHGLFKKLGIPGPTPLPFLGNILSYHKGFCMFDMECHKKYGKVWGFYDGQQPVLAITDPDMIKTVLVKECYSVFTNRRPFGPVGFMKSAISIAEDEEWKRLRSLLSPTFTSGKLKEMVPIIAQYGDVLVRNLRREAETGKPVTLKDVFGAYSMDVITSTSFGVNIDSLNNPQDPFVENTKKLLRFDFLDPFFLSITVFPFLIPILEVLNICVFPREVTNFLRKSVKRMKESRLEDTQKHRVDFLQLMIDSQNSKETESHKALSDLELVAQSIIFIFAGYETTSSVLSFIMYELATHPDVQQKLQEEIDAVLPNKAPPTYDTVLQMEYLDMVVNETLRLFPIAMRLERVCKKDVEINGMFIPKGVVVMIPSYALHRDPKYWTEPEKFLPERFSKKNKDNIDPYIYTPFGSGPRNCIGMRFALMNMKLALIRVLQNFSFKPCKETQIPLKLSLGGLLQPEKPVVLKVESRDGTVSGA
3',5'-cyclic-AMP phosphodiesterase 4B (Homo sapiens), sequence (Q07343 whole entry, looked up): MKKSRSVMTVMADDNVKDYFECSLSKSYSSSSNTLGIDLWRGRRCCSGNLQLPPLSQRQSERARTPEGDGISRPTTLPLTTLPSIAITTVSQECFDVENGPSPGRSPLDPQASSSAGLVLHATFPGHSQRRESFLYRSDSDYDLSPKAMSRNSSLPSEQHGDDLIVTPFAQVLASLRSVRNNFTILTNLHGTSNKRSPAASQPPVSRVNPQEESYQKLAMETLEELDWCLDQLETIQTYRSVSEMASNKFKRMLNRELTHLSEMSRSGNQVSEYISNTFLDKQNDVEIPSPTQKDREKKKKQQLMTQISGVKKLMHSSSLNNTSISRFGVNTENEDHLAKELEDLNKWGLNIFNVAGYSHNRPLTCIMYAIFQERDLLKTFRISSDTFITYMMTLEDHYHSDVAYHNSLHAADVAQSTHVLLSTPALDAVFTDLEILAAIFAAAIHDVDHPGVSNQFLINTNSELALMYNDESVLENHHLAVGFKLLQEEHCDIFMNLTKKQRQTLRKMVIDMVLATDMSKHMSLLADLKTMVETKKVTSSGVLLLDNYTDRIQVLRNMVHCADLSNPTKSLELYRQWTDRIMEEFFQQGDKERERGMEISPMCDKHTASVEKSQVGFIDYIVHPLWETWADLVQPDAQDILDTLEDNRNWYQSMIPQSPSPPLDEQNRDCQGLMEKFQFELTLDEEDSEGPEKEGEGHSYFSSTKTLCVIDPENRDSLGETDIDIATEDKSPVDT
Lysosomal acid glucosylceramidase (Homo sapiens), sequence (P04062 whole entry, looked up): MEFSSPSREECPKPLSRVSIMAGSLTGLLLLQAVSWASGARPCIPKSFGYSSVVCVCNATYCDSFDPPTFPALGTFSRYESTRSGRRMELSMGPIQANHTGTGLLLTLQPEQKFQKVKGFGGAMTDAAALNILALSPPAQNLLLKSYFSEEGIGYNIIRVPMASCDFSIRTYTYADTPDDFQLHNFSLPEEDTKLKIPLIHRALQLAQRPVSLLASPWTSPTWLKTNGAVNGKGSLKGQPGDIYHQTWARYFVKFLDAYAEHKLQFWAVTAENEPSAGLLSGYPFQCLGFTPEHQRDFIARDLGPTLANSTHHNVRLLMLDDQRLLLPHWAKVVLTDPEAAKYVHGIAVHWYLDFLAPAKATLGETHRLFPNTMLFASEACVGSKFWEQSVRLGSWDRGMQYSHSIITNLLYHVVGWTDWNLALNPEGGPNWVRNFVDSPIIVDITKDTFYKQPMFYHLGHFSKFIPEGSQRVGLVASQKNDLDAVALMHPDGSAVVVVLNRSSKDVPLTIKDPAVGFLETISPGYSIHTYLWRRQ
Glucocorticoid receptor (Homo sapiens), sequence (P04150 whole entry, looked up, the tested form may be a part): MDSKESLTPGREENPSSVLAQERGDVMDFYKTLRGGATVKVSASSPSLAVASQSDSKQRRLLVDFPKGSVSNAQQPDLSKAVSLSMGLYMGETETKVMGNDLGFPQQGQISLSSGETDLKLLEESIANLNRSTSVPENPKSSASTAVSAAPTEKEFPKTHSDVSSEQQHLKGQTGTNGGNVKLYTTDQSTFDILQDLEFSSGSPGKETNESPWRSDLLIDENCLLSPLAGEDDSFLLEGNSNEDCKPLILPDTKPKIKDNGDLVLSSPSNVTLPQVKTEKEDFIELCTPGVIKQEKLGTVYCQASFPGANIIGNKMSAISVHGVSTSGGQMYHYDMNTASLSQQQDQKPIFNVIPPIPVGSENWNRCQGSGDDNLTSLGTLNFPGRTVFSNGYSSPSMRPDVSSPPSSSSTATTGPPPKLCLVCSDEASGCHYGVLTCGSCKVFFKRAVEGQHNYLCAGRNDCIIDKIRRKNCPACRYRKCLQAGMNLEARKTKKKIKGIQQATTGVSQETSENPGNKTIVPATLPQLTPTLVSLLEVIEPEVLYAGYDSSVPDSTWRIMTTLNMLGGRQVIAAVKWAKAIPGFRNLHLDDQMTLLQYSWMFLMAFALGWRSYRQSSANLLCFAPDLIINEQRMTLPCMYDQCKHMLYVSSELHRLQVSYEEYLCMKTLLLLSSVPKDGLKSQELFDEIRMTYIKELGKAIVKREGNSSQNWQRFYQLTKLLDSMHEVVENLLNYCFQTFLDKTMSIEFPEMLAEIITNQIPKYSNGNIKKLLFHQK
Dual specificity protein kinase CLK4 (Homo sapiens), sequence (Q9HAZ1 whole entry, looked up): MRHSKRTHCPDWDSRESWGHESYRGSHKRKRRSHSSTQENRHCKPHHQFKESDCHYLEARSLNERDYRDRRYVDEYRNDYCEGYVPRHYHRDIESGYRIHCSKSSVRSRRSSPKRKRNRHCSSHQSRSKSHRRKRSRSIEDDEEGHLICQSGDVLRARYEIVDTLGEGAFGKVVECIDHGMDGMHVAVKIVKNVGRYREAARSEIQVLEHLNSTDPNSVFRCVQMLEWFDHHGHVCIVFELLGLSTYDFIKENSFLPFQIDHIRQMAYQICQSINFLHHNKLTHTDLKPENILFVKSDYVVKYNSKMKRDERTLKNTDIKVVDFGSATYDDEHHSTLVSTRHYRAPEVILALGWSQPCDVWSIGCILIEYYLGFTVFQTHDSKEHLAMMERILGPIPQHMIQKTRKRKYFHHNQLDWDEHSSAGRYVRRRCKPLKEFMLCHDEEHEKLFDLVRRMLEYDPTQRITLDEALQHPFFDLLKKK
Ubiquitin carboxyl-terminal hydrolase 1 (Homo sapiens), sequence (O94782 whole entry, looked up): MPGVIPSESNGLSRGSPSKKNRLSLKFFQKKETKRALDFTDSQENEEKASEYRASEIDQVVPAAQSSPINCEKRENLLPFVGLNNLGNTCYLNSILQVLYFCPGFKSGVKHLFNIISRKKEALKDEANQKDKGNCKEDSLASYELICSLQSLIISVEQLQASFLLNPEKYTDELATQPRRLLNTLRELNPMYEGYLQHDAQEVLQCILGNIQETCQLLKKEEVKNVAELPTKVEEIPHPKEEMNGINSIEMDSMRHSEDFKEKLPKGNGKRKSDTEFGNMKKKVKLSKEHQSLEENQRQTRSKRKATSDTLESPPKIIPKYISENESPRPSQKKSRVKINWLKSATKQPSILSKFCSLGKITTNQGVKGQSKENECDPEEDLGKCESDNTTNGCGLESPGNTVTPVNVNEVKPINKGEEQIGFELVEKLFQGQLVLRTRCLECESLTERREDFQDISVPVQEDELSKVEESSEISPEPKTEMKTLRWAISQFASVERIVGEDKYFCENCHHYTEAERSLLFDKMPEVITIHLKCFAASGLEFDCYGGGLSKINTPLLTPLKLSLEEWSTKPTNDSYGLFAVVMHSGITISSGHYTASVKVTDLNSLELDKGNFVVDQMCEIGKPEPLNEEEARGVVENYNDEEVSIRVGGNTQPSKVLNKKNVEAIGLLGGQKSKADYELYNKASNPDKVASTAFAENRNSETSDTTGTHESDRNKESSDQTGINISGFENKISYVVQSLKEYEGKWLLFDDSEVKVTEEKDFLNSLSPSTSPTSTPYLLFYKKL
Cytochrome P450 1A2 (Homo sapiens), sequence (P05177 whole entry, looked up): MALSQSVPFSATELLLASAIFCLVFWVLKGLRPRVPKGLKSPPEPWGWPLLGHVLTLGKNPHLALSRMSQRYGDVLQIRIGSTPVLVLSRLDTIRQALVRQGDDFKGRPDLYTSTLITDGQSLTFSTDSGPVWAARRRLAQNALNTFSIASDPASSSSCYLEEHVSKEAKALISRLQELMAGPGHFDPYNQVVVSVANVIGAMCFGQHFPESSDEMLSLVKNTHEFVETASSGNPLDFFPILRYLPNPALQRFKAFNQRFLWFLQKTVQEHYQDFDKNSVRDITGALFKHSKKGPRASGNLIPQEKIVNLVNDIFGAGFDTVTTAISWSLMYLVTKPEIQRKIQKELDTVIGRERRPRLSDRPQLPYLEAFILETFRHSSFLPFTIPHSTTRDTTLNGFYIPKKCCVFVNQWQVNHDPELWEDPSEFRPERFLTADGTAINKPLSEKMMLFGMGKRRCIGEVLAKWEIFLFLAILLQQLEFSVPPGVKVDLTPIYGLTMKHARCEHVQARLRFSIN
Cytochrome P450 2C19 (Homo sapiens), sequence (P33261 whole entry, looked up): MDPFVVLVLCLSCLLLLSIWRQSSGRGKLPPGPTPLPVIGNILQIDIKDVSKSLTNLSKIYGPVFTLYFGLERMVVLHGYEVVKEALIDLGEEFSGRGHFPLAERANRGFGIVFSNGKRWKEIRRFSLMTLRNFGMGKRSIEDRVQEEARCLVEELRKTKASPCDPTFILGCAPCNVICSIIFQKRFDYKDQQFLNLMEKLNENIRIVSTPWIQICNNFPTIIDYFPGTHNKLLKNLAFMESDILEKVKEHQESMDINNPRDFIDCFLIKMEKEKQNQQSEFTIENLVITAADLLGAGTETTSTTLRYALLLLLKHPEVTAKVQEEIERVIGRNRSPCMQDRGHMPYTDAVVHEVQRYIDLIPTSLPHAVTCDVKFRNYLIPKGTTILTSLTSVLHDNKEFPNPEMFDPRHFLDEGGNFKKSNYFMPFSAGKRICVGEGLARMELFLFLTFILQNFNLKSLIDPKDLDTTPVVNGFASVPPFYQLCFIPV

Structure (SMILES) | Potency [1] | activity change, negative = inhibition [2] | Potency [3] | activity change, negative = inhibition [4] | Potency [5] | Potency [6] | Potency [7] | Potency [8] | Potency [9] | Potency [10] | Potency [11] | Potency [12] | outcome [13] | Potency [14] | activation [15] | Potency [16] | activity, negative = inhibition [17] | Potency [15] | activity change, negative = inhibition [18]
CC(=O)NCCNc1ncnc2ccc(-c3ccccc3C(F)(F)F)cc12 | > 11.4 µM | 12.5% | 10 µM (active) | 6.87% | > 46 µM | > 46 µM | inactive | 6.31 µM (active) | inactive | 31.6 µM (active) | inactive | inactive | inactive | – | – | – | – | – | –
Cn1cc(-c2nc3cncnc3n(Cc3ccccc3Cl)c2=O)c2ccccc21 | > 11.4 µM | – | 3.16 µM (active) | 3.77% | > 9.22 µM | > 46 µM | – | – | inactive | inactive | inactive | inactive | inactive | inactive | 15.7% | – | – | – | –
COc1cccc(-c2ccc3ncnc(NC4CC4)c3c2)c1 | > 11.4 µM | – | 0.2 µM (active) | 2.56% | – | > 46 µM | inactive | 2 µM (active) | inactive | 0.316 µM (active) | 126 nM (active) | inactive | inactive | – | – | 1.26 µM (active) | – | – | –
COc1ccc(-c2nc3cnc(N4CCOCC4)nc3n(CCc3ccccc3)c2=O)cc1 | > 11.4 µM | – | 10 µM (active) | 119% [activator] (active) | > 9.22 µM | > 46 µM | inactive | – | – | inactive | inactive | inactive | inactive | inactive | – | – | 92.5% [activator] (active) | 1.26 µM (active) | –
CN(Cc1ccco1)c1cc(-c2cccc(C#N)c2)ncn1 | > 11.4 µM | -7.22% | 0.794 µM (active) | 11.4% | > 46 µM | > 46 µM | inactive | – | – | 28.2 µM (active) | – | inactive | inactive | inactive | – | – | 8.43% | – | 12.3% [at 2.29 µM]
COCCn1c(=O)c(-c2ccc(OC)cc2)nc2cnc(OCc3ccccc3)nc21 | > 11.4 µM | -11.8% | – | – | > 9.22 µM | > 46 µM | inactive | – | inactive | inactive | inactive | inactive | inactive | – | – | – | 7.46% | – | –
Cc1cnc(CNc2nc(-c3ccccc3C)nc3ccccc23)cn1 | > 11.4 µM | -8.73% | 3.16 µM (active) | -6.95% | > 46 µM | > 46 µM | inactive | – | inactive | inactive | inactive | inactive | inactive | inactive | – | – | -5.75% | – | –
